Test results reported in PubChem BioAssay (NCATS).
Records with an inconclusive call do not appear. Unless noted, the call rests on the fitted dose curve; in most records, active means well fitted curve in either direction with a large enough effect (not every such curve was filed as active); inconclusive means small, poorly fitted or top-dose-only effect, or another doubt; inactive means flat fitted curve, though single readings scatter.

Assays:
[1] = AP1 Signaling Pathway (AID 357); settings: ME-180 AP-1-bla reporter, EGF-induced, beta-lactamase ratio, 5 h; at 17.2 µM (top of the series) unless noted; further: on the % scale 0 is the no-effect control and ±100 the full control effect
How it was run: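 Modulation of EGF-driven AP-1 transcription was assessed with a beta-lactamase reporter in ME-180 cells. Compound and EC50 EGF were co-incubated 5 hours at 37 °C before 2.5-hour CCF4 loading at room temperature and dual-emission reading.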

[2] = NFAT Signaling Pathway (AID 444); settings: Jurkat NFAT-bla M1, carbachol, beta-lactamase ratio, 5 h; at 17.2 µM (top of the series) unless noted;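 further: carbachol stimulus at about its EC50 of 1 µM final; on the % scale 0 is the no-effect control and ±100 the full control effect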
How it was run: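 Jurkat cells carrying an NFAT-driven β-lactamase reporter and co-transfected muscarinic M1 receptor were treated with compound plus carbachol (1 uM final, an EC50 level) for 5 h at 37 °C. CCF4 loading followed for 1 h at RT; 460/530 nm ratio gave %activity.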

[3] = Stat Signaling Pathway (AID 446); settings: ME-180 (cervical carcinoma) SIE beta-lactamase reporter, IL-6 stimulated, 5 h; at 17.2 µM (top of the series) unless noted;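 further: ME-180 cervical cancer cells given 40 pM IL-6 alongside compound; SIE-controlled beta-lactamase reporter measured as 460/530 nm FRET emission ratio; on the % scale 0 is the no-effect control and ±100 the full control effect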
How it was run: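 IL-6/STAT signaling read in ME-180 cells via an SIE beta-lactamase reporter. Stimulus was 40 pM IL-6 (its AC50) for 5 hrs, so both activation and inhibition register.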

[4] = target: Glucocorticoid receptor (Homo sapiens) (UniProt P04150); test: GR-GFP Redistribution (AID 450;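 active means compounds whose dose series gives a full or clear partial fitted curve of increased nuclear translocation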; further: potency means the concentration at half of the fitted maximal effect)
Glucocorticoid receptor (Homo sapiens), sequence (P04150 whole entry, looked up): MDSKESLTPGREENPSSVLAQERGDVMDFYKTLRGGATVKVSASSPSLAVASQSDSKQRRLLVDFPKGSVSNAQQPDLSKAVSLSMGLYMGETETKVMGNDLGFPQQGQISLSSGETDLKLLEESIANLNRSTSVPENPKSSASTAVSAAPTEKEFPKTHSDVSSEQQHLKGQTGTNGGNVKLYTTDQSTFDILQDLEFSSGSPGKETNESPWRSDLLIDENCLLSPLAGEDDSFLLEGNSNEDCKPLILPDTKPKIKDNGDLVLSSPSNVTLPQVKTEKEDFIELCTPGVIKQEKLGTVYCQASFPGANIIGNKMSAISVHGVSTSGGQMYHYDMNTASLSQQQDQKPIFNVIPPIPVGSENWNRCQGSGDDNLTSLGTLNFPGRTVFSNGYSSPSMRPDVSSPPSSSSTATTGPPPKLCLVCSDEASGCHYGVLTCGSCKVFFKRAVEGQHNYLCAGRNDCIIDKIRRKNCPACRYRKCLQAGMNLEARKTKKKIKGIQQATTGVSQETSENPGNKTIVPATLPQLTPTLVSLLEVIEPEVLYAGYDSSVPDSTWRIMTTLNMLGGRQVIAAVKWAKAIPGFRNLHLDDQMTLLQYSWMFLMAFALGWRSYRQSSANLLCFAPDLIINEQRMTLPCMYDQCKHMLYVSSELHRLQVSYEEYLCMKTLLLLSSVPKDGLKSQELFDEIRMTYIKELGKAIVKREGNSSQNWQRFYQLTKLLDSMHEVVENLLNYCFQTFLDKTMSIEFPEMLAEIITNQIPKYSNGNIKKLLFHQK

CCOC(=O)c1c(C)n(C)c2ccc(O)c(S(=O)(=O)c3ccccc3)c12
inactive: activity change, negative = inhibition [1] -9.19% | activity change, negative = inhibition [2] 2.35% | activity, negative = inhibition [3] 11.2% | Potency [4] > 20.6 µM

CCn1c(SC(C)C(=O)O)nc2sc3c(c2c1=O)CCC3 (stereo not drawn)
inactive: activity change, negative = inhibition [1] 2.76% | activity change, negative = inhibition [2] 17.5% | activity, negative = inhibition [3] -5.33% | Potency [4] > 20.6 µM

CN1CCN(Cc2c(O)ccc3c(-c4ccccc4)cc(=O)oc23)CC1
inactive: activity change, negative = inhibition [1] -11.8% | activity change, negative = inhibition [2] -9.28% | activity, negative = inhibition [3] -7.33% | Potency [4] > 20.6 µM

O=C(CN1C2=NCCN2c2ccccc21)N1CCOCC1
inactive: activity change, negative = inhibition [1] 5.86% | activity change, negative = inhibition [2] -2.85% | activity, negative = inhibition [3] 8.05% | Potency [4] > 20.6 µM

COc1ccc(-n2ncc3c(Nc4cccc(C)c4)ncnc32)cc1
inactive: activity change, negative = inhibition [1] 1.56% | activity change, negative = inhibition [2] -11.9% | activity, negative = inhibition [3] -27.7% | Potency [4] > 20.6 µM

CCOC(=O)c1ccc(CC2S/C(=C(\C#N)C(C)=O)NC2=O)cc1 (stereo not drawn)
inactive: activity change, negative = inhibition [1] -24.1% | activity change, negative = inhibition [2] 13.3% | activity, negative = inhibition [3] -21.4% | Potency [4] > 20.6 µM

CCOC(=O)C1=C(C)N=C2SC(C)C(=O)N2C1c1ccc(OC(C)=O)c(OC)c1 (stereo not drawn)
inactive: activity change, negative = inhibition [1] -14.1% | activity change, negative = inhibition [2] 10.3% | activity, negative = inhibition [3] -17.1% | Potency [4] > 20.6 µM

CCOc1nc(SCCOc2ccccc2)nc(N(C)C)n1
inactive: activity change, negative = inhibition [1] -22.1% | activity change, negative = inhibition [2] 28% | activity, negative = inhibition [3] 8.95% | Potency [4] > 20.6 µM

Cc1cc2nncn2c(Cc2ccccc2)n1
inactive: activity change, negative = inhibition [1] -3.42% | activity change, negative = inhibition [2] -3.53% | activity, negative = inhibition [3] -8.81% | Potency [4] > 20.6 µM

N#CCCSc1nc(N2CCOCC2)c2c(c1C#N)CCCC2
inactive: activity change, negative = inhibition [1] -2.29% | activity change, negative = inhibition [2] 13.2% | activity, negative = inhibition [3] -12.4% | Potency [4] > 20.6 µM

CC1C/C=C/C=C/C=C/C=C/C(O[C@@H]2O[C@H](C)[C@@H](O)[C@H](N)[C@@H]2O)CC2OC(O)(CC(O)CC3OC3/C=C/C(=O)O1)CC(O)C2C(=O)O (stereo partly drawn)
inactive: activity change, negative = inhibition [1] 1.3% | activity change, negative = inhibition [2] 0.554% | activity, negative = inhibition [3] 5.83% | Potency [4] > 20.6 µM

CC1(c2ccco2)NC(=O)NC1=O (stereo not drawn)
inactive: activity change, negative = inhibition [1] 5.26% | activity change, negative = inhibition [2] 1.83% | activity, negative = inhibition [3] 5.48% | Potency [4] > 20.6 µM

O=C1N[C@@H](Cc2cnc[nH]2)C(=O)N2CCC[C@@H]12
inactive: activity change, negative = inhibition [1] 15.2% | activity change, negative = inhibition [2] -19.2% | activity, negative = inhibition [3] 4.85% | Potency [4] > 20.6 µM

COCCCN1C(=O)C(O)=C(C(=O)c2ccco2)C1c1ccc(Br)cc1 (stereo not drawn)
inactive: activity change, negative = inhibition [1] -15.5% | activity change, negative = inhibition [2] 11.4% | activity, negative = inhibition [3] -8.56% | Potency [4] > 20.6 µM

COC(=O)COn1c(SCC(=O)OC)nc2ccccc2c1=O
inactive: activity change, negative = inhibition [1] 2.38% | activity change, negative = inhibition [2] 3.27% | activity, negative = inhibition [3] -1.3% | Potency [4] > 20.6 µM

COc1ccc(OC)c(N=C(C)C2=C(O)COC2=O)c1
inactive: activity change, negative = inhibition [1] -4.74% | activity change, negative = inhibition [2] 0.486% | activity, negative = inhibition [3] -3.94% | Potency [4] > 20.6 µM

CCC(=O)Nc1cc(-c2nn(C)c(=O)c3ccccc23)ccc1N1CCCCC1
inactive: activity change, negative = inhibition [1] -16.8% | activity change, negative = inhibition [2] -13.8% | activity, negative = inhibition [3] -6.35% | Potency [4] > 20.6 µM

CCOc1ccc(-c2nnc3sc(-c4c(OC)cccc4OC)nn23)cc1
inactive: activity change, negative = inhibition [1] 3.89% | activity change, negative = inhibition [2] -3.46% | activity, negative = inhibition [3] 8.95% | Potency [4] > 20.6 µM

COC(=O)c1cc(Br)c(=O)n(Cc2cccnc2)c1
inactive: activity change, negative = inhibition [1] 2.36% | activity change, negative = inhibition [2] 10.7% | activity, negative = inhibition [3] 9.48% | Potency [4] > 20.6 µM

Cc1cc(C)nc(NC(=O)c2ccc(OC(C)C)cc2)n1
inactive: activity change, negative = inhibition [1] -5.46% | activity change, negative = inhibition [2] -4.53% | activity, negative = inhibition [3] -7.33% | Potency [4] > 20.6 µM

O=S1(=O)C[C@@H](N2CCOCC2)[C@H](N2CCOCC2)C1
inactive: activity change, negative = inhibition [1] -10.3% | activity change, negative = inhibition [2] 6.36% | activity, negative = inhibition [3] -4.63% | Potency [4] > 20.6 µM

CC(C)CC(=O)Nc1ncnc2c1C(=O)CC(C)(C)C2
inactive: activity change, negative = inhibition [1] 1.69% | activity change, negative = inhibition [2] -2.65% | activity, negative = inhibition [3] 14.7% | Potency [4] > 20.6 µM

Cc1c(/C(O)=C2/C(=O)C(=O)N(CCCN3CCOCC3)C2c2ccncc2)cnn1-c1ccccc1 (stereo not drawn)
inactive: activity change, negative = inhibition [1] 5.29% | activity change, negative = inhibition [2] -3.84% | activity, negative = inhibition [3] 5.14% | Potency [4] > 20.6 µM

COc1ccc2c(c1)[nH]c1c(=O)n(CCN(C)C)cnc12
inactive: activity change, negative = inhibition [1] 10.5% | activity change, negative = inhibition [2] 15.2% | activity, negative = inhibition [3] 8.04% | Potency [4] > 20.6 µM

COC(=O)C1C(=O)NCC1c1ccccc1 (stereo not drawn)
inactive: activity change, negative = inhibition [1] 9.38% | activity change, negative = inhibition [2] -1.78% | activity, negative = inhibition [3] 7.06% | Potency [4] > 20.6 µM

Cn1ncc2nc[nH]c(=O)c21
inactive: activity change, negative = inhibition [1] 0.993% | activity change, negative = inhibition [2] -1.7% | activity, negative = inhibition [3] 7.35% | Potency [4] > 20.6 µM

O=C(O)C1CSCN1S(=O)(=O)c1cccc2nsnc12 (stereo not drawn)
inactive: activity change, negative = inhibition [1] 1.17% | activity change, negative = inhibition [2] 4.31% | activity, negative = inhibition [3] -1.2% | Potency [4] > 20.6 µM
